Laboratory results taken from PMC5540273 (PLoS ONE, 2017).
Like-named read-outs stand apart in the source and are kept apart here.

Columns and labels:
Settings in all cases: n = 1
[1] = tested on: CAMKK2
[2] = tested on: CASK
[3] = tested on: T1, CDC2L1
T1 construct: gene CDK11B

[4] = tested on: CDC2L2
[5] = tested on: T2, CDC2L5
T2 construct: gene CDK13

[6] = tested on: T3, CDK11
T3 construct: gene CDK19

[7] = tested on: CDK2
[8] = tested on: CDK3
[9] = tested on: CDK4-cyclinD1
[10] = tested on: CDK4-cyclinD3
[11] = concentration: 1 μM, replicates: in singlicate
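Note: KINOMEscan kinase panel screen.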

| SMILES | %Inh [1, 11] [%] | %Inh [2, 11] [%] | %Inh [3, 11] [%] | %Inh [4, 11] [%] | %Inh [5, 11] [%] | %Inh [6, 11] [%] | %Inh [7, 11] [%] | %Inh [8, 11] [%] | %Inh [9, 11] [%] | %Inh [10, 11] [%] | %Inh ([1]; 1 µM) [%] | %Inh ([2]; 1 µM) [%] | %Inh ([3]; 1 µM) [%] | %Inh ([4]; 1 µM) [%] | %Inh ([5]; 1 µM) [%] | %Inh ([6]; 1 µM) [%] | %Inh ([7]; 1 µM) [%] | %Inh ([8]; 1 µM) [%] | %Inh ([9]; 1 µM) [%] | %Inh ([10]; 1 µM) [%] |
| --- | --- | --- | --- | --- | --- | --- | --- | --- | --- | --- | --- | --- | --- | --- | --- | --- | --- | --- | --- | --- |
| Cl.NC(=O)c1cccc(Nc2nccc(Nc3ccc(Oc4cccc(Cl)c4)c(Cl)c3)n2)c1 [GW659008] | 0 | 7 | 0 | 13 | 0 | 8 | 0 | 24 | 0 | 0 |  |  |  |  |  |  |  |  |  |  |
| Cl.Oc1ccc(-c2nc(-c3ccccc3)[nH]c2-c2ccncc2)cc1 [SB-428218] | 15 | 0 | 0 | 5 | 0 | 8 | 0 | 55 | 49 | 2 |  |  |  |  |  |  |  |  |  |  |
| COC(=O)c1c(-c2ccccc2)c2cc(OC)ccc2c(=O)n1Cc1ccccc1 | 17 | 0 | 7 | 3 | 0 | 12 | 2 | 10 | 0 | 0 |  |  |  |  |  |  |  |  |  |  |
| Cc1ccc(NC(=O)Nc2cccc(Cl)c2)cc1-c1ccc(C(=O)Nc2ccncc2)cc1 [GSK1398468] | 25 | 5 | 0 | 22 | 0 | 14 | 33 | 6 | 0 | 11 |  |  |  |  |  |  |  |  |  |  |
| Cc1cccc(-c2cc(Nc3ccncc3)c3ccccc3n2)n1 [GSK223675] | 20 | 0 | 0 | 19 | 0 | 7 | 0 | 0 | 0 | 9 |  |  |  |  |  |  |  |  |  |  |
| CCn1c(-c2cccnc2O)nc2cnccc21 [SB-736715] | 0 | 0 | 0 | 0 | 0 | 21 | 0 | 0 | 7 | 0 |  |  |  |  |  |  |  |  |  |  |
| Cc1csc(-c2nc(Nc3ccncc3)c3ccccc3n2)n1 [GW869640] | 23 | 26 | 0 | 5 | 8 | 7 | 7 | 9 | 11 | 1 |  |  |  |  |  |  |  |  |  |  |
| Cl.c1ccc(-c2n[nH]cc2-c2ccnc(-c3ccc(CN4CCOCC4)cc3)c2)nc1 [GW776245] | 19 | 6 | 5 | 8 | 0 | 0 | 0 | 46 | 4 | 0 |  |  |  |  |  |  |  |  |  |  |
| COc1cc2ncnc(Nc3ccc4nc(-c5ccccc5)[nH]c4c3)c2cc1OC.Cl [GW282450] | 13 | 25 | 0 | 16 | 0 | 0 | 0 | 22 | 0 | 0 |  |  |  |  |  |  |  |  |  |  |
| Cn1ccc2ncnc(Oc3ccc(Nc4nc5ccccc5[nH]4)cc3)c21 | 22 | 0 | 0 | 1 | 0 | 6 | 6 | 0 | 0 | 0 |  |  |  |  |  |  |  |  |  |  |
| CS(=O)(=O)c1ccc(-c2nc3n(c2-c2ccncc2)CCC3)cc1 [SKF-105942] | 0 | 26 | 100 | 0 | 0 | 0 | 0 | 28 | 0 | 6 |  |  |  |  |  |  |  |  |  |  |
| O=C(Nc1n[nH]c2cc(-c3cccc(F)c3F)ccc12)C1CC1 [SB-733894] | 13 | 30 | 2 | 0 | 8 | 5 | 22 | 0 | 0 | 30 |  |  |  |  |  |  |  |  |  |  |
| Cc1cccc(-c2nc(Nc3ccncc3)c3ccccc3n2)n1 [GW855857] | 7 | 0 | 0 | 0 | 0 | 0 | 0 | 20 | 13 | 0 |  |  |  |  |  |  |  |  |  |  |
| CC1=C(C(=O)Nc2cc3cn[nH]c3cc2F)C(c2ccc(C(F)(F)F)cc2)CC(=O)N1 (centres unmarked) [GSK429286] | 14 | 43 | 0 | 13 | 0 | 7 | 0 | 18 | 0 | 0 |  |  |  |  |  |  |  |  |  |  |
| NC(=O)c1nnc2ccccc2c1N | 0 | 36 | 7 | 25 | 11 | 3 | 6 | 19 | 32 | 0 |  |  |  |  |  |  |  |  |  |  |
| COc1cccc(-c2cc(-c3c[nH]nc3-c3ccccn3)ccn2)c1 [GW680338] | 9 | 18 | 0 | 9 | 0 | 10 | 0 | 6 | 58 | 0 |  |  |  |  |  |  |  |  |  |  |

| SMILES | %Inh [1, 11] [%] | %Inh [2, 11] [%] | %Inh [3, 11] [%] | %Inh [4, 11] [%] | %Inh [5, 11] [%] | %Inh [6, 11] [%] | %Inh [7, 11] [%] | %Inh [8, 11] [%] | %Inh [9, 11] [%] | %Inh [10, 11] [%] | %Inh ([1]; 1 µM) [%] | %Inh ([2]; 1 µM) [%] | %Inh ([3]; 1 µM) [%] | %Inh ([4]; 1 µM) [%] | %Inh ([5]; 1 µM) [%] | %Inh ([6]; 1 µM) [%] | %Inh ([7]; 1 µM) [%] | %Inh ([8]; 1 µM) [%] | %Inh ([9]; 1 µM) [%] | %Inh ([10]; 1 µM) [%] |
| --- | --- | --- | --- | --- | --- | --- | --- | --- | --- | --- | --- | --- | --- | --- | --- | --- | --- | --- | --- | --- |
| Cc1cccc(-c2nc(Nc3cccc(C(N)=O)c3)c3ccccc3n2)n1 [GW876019] | 0 | 30 | 0 | 2 | 10 | 8 | 0 | 59 | 18 | 0 |  |  |  |  |  |  |  |  |  |  |
| Cc1ccc(NC(=O)Nc2cccc(C(F)(F)F)c2)cc1 [GSK955403] |  |  |  |  |  |  |  |  |  |  | 19 | 15 | 3 | 0 | 0 | 20 | 0 | 0 | 0 | 0 |
| O=S(=O)(c1ccc(-c2ccnc3[nH]ccc23)cc1)N1CCCC1 [GSK846226] | 23 | 5 | 0 | 17 | 0 | 2 | 0 | 1 | 0 | 0 |  |  |  |  |  |  |  |  |  |  |
| COC(=O)c1c(-c2ccccc2)c2cc(C(=O)O)ccc2c(=O)n1Cc1ccccc1 | 0 | 18 | 0 | 3 | 40 | 0 | 0 | 0 | 0 | 0 |  |  |  |  |  |  |  |  |  |  |
| Nc1ncnc2[nH]c(-c3ccccc3)nc12 [AH5015] | 0 | 15 | 0 | 5 | 0 | 0 | 0 | 2 | 0 | 11 |  |  |  |  |  |  |  |  |  |  |
| O=C(O)COc1ncnc2cc(-c3ccc4[nH]ncc4c3)sc12 | 24 | 0 | 8 | 0 | 5 | 21 | 0 | 20 | 1 | 0 |  |  |  |  |  |  |  |  |  |  |
| Cl.O=C(Nc1cccc(-c2nn3ncccc3c2-c2ccnc(Nc3cccnc3)n2)c1)c1c(F)cccc1F [GSK312879] | 0 | 22 | 3 | 7 | 0 | 0 | 0 | 19 | 0 | 4 |  |  |  |  |  |  |  |  |  |  |
| Cn1ccc2ncnc(Oc3ccc(NC(=O)Nc4ccccc4)cc3)c21 | 0 | 0 | 0 | 0 | 0 | 0 | 0 | 11 | 0 | 0 |  |  |  |  |  |  |  |  |  |  |
| COc1ccc2nc(-c3cccc(C)n3)nc(Nc3ccncc3)c2c1 [GSK204919] | 0 | 23 | 0 | 0 | 0 | 0 | 0 | 0 | 0 | 0 |  |  |  |  |  |  |  |  |  |  |
| COc1ccccc1-c1ccc2c(NC(=O)C3CC3)n[nH]c2n1 [SB-711239] | 0 | 8 | 0 | 3 | 2 | 19 | 0 | 8 | 9 | 0 |  |  |  |  |  |  |  |  |  |  |
| COc1ccc(Nc2nccc(NCCNC(=O)Nc3ccccc3F)n2)cc1 [GSK1379901] | 0 | 9 | 5 | 20 | 0 | 12 | 0 | 16 | 0 | 9 |  |  |  |  |  |  |  |  |  |  |
| Nc1nc(-c2nccs2)c(-c2ccnc3ccccc23)s1 [GW693542] | 0 | 0 | 0 | 1 | 0 | 0 | 0 | 7 | 0 | 0 |  |  |  |  |  |  |  |  |  |  |
| O=C1NC(=O)C(N2CCc3ccccc32)=C1c1ccccc1Cl [SB-373598] | 4 | 0 | 0 | 3 | 0 | 12 | 16 | 0 | 14 | 15 |  |  |  |  |  |  |  |  |  |  |
| Cn1ccc2ncnc(Oc3cccc(C(=O)Nc4ccccc4)c3)c21 | 0 | 5 | 0 | 0 | 0 | 0 | 6 | 1 | 16 | 0 |  |  |  |  |  |  |  |  |  |  |
| CN(C)CCN(C)C(=O)c1cc(-c2ccncc2)c(-c2ccc(Cl)c(O)c2)o1.Cl.Cl [SB-710397] | 0 | 29 | 0 | 0 | 0 | 15 | 0 | 20 | 23 | 9 |  |  |  |  |  |  |  |  |  |  |
| Cc1cccc(-c2nc(Nc3ccc4[nH]ncc4c3)c3ccccc3n2)n1 [GW857175] | 0 | 45 | 12 | 9 | 20 | 0 | 0 | 0 | 23 | 0 |  |  |  |  |  |  |  |  |  |  |
